Where “and” joins values, the source holds several entries; their conditions need not be identical. Equal entries are not always repeated. The campaign covered roughly 5,500 compounds. About 2,000 (36%) were called active. Roughly 18% stayed inconclusive and do not appear here. Cut-off read from the data, not from the text of the source: active = normalized growth mostly below about 0.91 (no sharp cut-off); inconclusive = no clear call, values can overlap the other calls; inactive = mostly above about 0.92. The list shows a part of the results.
Assay: chemical genetic growth profiling, strain panel (AID 1159580);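 note: tested at 20 µM; growth read once vehicle control cultures reached saturation at 30 °C; 1 = growth at the plate median or of vehicle wells; lower values mean less growth of the strain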
Conditions: S. cerevisiae deletion strains, growth OD

Measured: normalized growth

Cc1cn([C@H]2C[C@H](N=[N+]=[N-])[C@@H](CO)O2)c(=O)[nH]c1=O
inactive: locus YAL013W, strain DEP1, stronger effect = lower value 1.01 | locus YAL021C, strain ccr4, stronger effect = lower value 0.993 | locus YAL026C, strain drs2, stronger effect = lower value 0.995 | locus YAL030W, strain snc1, stronger effect = lower value 1 | locus YBL061C, strain skt5, stronger effect = lower value 1 | locus YBR009C, strain hhf1, stronger effect = lower value 1.02 | locus YBR021W, strain FUR4, stronger effect = lower value 0.998 | locus YBR023C, strain chs3, stronger effect = lower value 1 | locus YBR171W, strain sec66, stronger effect = lower value 0.996 | locus YBR229C, strain ROT2, stronger effect = lower value 1.01 | locus YBR231C, strain swc5, stronger effect = lower value 1 | locus YBR279W, strain paf1, stronger effect = lower value 0.979 | locus YCL011C, strain gbp2, stronger effect = lower value 1.02 | locus YCL016C, strain dcc1, stronger effect = lower value 0.965 | locus YCL029C, strain bik1, stronger effect = lower value 1.01 | locus YCL069W, strain vba3, stronger effect = lower value 0.99 | locus YCR088W, strain abp1, stronger effect = lower value 0.995 | locus YDL005C, strain med2, stronger effect = lower value 1 | locus YDL035C, strain GPR1, stronger effect = lower value 1.01 | locus YDL040C, strain nat1, stronger effect = lower value 0.994 | locus YDL074C, strain BRE1, stronger effect = lower value 1.02 | locus YDL101C, strain DUN1, stronger effect = lower value 1.01 | locus YDL134C, strain PPH21, stronger effect = lower value 1 | locus YDL185W, strain tfp1, stronger effect = lower value 1.01 | locus YDL192W, strain arf1, stronger effect = lower value 1.01 | locus YDR001C, strain nth1, stronger effect = lower value 0.994 | locus YDR069C, strain doa4, stronger effect = lower value 1.01 | locus YDR101C, strain arx1, stronger effect = lower value 1.02 | locus YDR137W, strain rgp1, stronger effect = lower value 0.966 | locus YDR150W, strain NUM1, stronger effect = lower value 1 | locus YDR159W, strain sac3, stronger effect = lower value 0.971 | locus YDR162C, strain NBP2, stronger effect = lower value 1 | locus YDR195W, strain ref2 0.983 | locus YDR297W, strain sur2, stronger effect = lower value 1.02 | locus YDR318W, strain mcm21, stronger effect = lower value 1 | locus YDR334W, strain swr1, stronger effect = lower value 1.01 | locus YDR335W, strain msn5, stronger effect = lower value 0.984 | locus YDR388W, stronger effect = lower value 1 | locus YDR392W, strain spt3, stronger effect = lower value 0.924 | locus YDR502C, strain sam2, stronger effect = lower value 1.02 | locus YEL003W, strain gim4, stronger effect = lower value 1.01 | locus YEL037C, strain rad23, stronger effect = lower value 1 | locus YEL061C, strain CIN8 (second series), stronger effect = lower value 0.999 | locus YEL061C, strain CIN8, stronger effect = lower value 1 | locus YER015W, strain faa2, stronger effect = lower value 0.997 | locus YER016W, strain bim1, stronger effect = lower value 0.991 | locus YER110C, stronger effect = lower value 1.02 | locus YER111C, strain swi4, stronger effect = lower value 0.976 | locus YER155C, strain BEM2 (second series), stronger effect = lower value 1 | locus YER155C, strain BEM2, stronger effect = lower value 0.988 | locus YER167W, strain BCK2, stronger effect = lower value 0.998 | locus YFR010W, strain ubp6, stronger effect = lower value 1.01 | locus YGL078C, strain dbp3, stronger effect = lower value 1.01 | locus YGL086W, strain mad1, stronger effect = lower value 1 | locus YGL167C, strain pmr1, stronger effect = lower value 1 | locus YGL173C, strain kem1, stronger effect = lower value 1.01 | locus YGL227W, strain vid30, stronger effect = lower value 0.996 | locus YGL240W, strain doc1, stronger effect = lower value 1 | locus YGL248W, strain PDE1, stronger effect = lower value 1.01 | locus YGL253W, strain hxk2, stronger effect = lower value 0.981 | locus YGR078C, strain PAC10, stronger effect = lower value 1.01 | locus YGR135W, strain pre9, stronger effect = lower value 1.01 | locus YGR229C, strain SMI1, stronger effect = lower value 1.01 | locus YGR252W, strain gcn5, stronger effect = lower value 1.05 | locus YHR013C, strain ard1, stronger effect = lower value 0.969 | locus YHR027C, strain rpn1, stronger effect = lower value 1.03 | locus YHR030C, strain SLT2, stronger effect = lower value 1 and 0.984 | locus YHR079C, strain IRE1 (second series), stronger effect = lower value 0.998 | locus YHR079C, strain IRE1, stronger effect = lower value 0.966 | locus YHR094C, strain hxt1, stronger effect = lower value 1.01 | locus YHR129C, strain ARP1, stronger effect = lower value 1 | locus YHR142W, strain chs7, stronger effect = lower value 0.972 | locus YHR200W, strain rpn10, stronger effect = lower value 1.01 | locus YIL066C, strain RNR3, stronger effect = lower value 1.01 | locus YIL073C, strain SPO22, stronger effect = lower value 1.05 | locus YIL125W, strain kgd1, stronger effect = lower value 1.01 | locus YIR030C, strain dcg1, stronger effect = lower value 1 | locus YJL092W, strain hpr5, stronger effect = lower value 1.01 | locus YJL095W, strain BCK1 (second series), stronger effect = lower value 1.01 | locus YJL095W, strain BCK1, stronger effect = lower value 1.01 and 0.973 | locus YJL115W, strain asf1, stronger effect = lower value 1 | locus YJL129C, strain trk1, stronger effect = lower value 0.948 | locus YJL134W, strain LCB3, stronger effect = lower value 0.999 | locus YJL154C, strain vps35, stronger effect = lower value 0.998 | locus YJL164C, strain tpk1, stronger effect = lower value 0.981 | locus YJL166W, strain qcr8, stronger effect = lower value 1.03 | locus YJL168C, strain set2, stronger effect = lower value 0.999 | locus YJL187C, strain SWE1 (second series), stronger effect = lower value 1.01 | locus YJL187C, strain SWE1, stronger effect = lower value 1.01 | locus YJR043C, strain POL32, stronger effect = lower value 1.02
